Among all 330,000 compounds or so, about 880 (0.27%) were called active. Another 1% or so got no clear call; they are omitted. The rule behind the calls is not given here. The list is a sample of the results.
Test: beta-lactam sensitization of Mtb H37Rv, H37Rv (AID 434955);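 note: growth measured after seven days incubation then overnight dye step; 0% = bacteria only wells and 100% = bacteria with antibiotic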
Settings: M. tuberculosis H37Rv growth with meropenem, percent inhibition, at 25 µM
[1] = measured here: primary screen without meropenem

Row | SMILES | inhibition (stronger effect = higher value) | inhibition [1]
1 | CSc1ccc(CN2C(=O)NC3(CCCCCC3)C2=O)cc1 | 19.2% (inactive) | 5.94%
2 | CCN(CC)CCNCC(=O)Nc1ccc(Oc2ccccc2)cc1 | -3.27% (inactive) | 3.64%
3 | COc1ccc(N2CCN(C(=O)CCNC(=O)c3ccc(Br)cc3)CC2)cc1 | -10.2% (inactive) | -3.75%
4 | O=C(NCc1ccccc1)C(c1ccco1)N(C(=O)c1csnn1)c1ccccc1F (configuration not stated) | -3.66% (inactive) | -4.47%
5 | COc1ccccc1CN1CC(C(=O)NCCc2cn[nH]c2)CCC1=O (configuration not stated) | -1.38% (inactive) | 3.44%
6 | CC1=NCCN1S(=O)(=O)c1ccc(Br)c(C)c1 | 5.04% (inactive) | 10.8%
7 | Cn1c(SCC(=O)N2CCOCC2)nnc1-c1ccc(NC(=O)c2ccccc2F)cc1 | -1.25% (inactive) | -0.23%
8 | Cc1ccc(S(=O)(=O)N(C)CC(=O)OCC(=O)N2CC(=O)Nc3ccccc32)cc1 | -3.86% (inactive) | -0.77%
9 | Cc1csc(Nc2ccc(Cl)cc2)[n+]1-c1ccc(Cl)cc1 | 5.09% (inactive) | -4.07%
10 | C=CCC(NCc1ccco1)c1ccc(OC)cc1 (configuration not stated) | -0.53% (inactive) | -3.95%
11 | CCCc1ccc(-c2c(C)sc(NC(=O)c3ccnn3C)c2C#N)cc1 | 15.9% (inactive) | -4.16%
12 | N#Cc1ccc(OCCN2C(=O)NC3(CCSC3)C2=O)cc1 (configuration not stated) | -7.2% (inactive) | -8.16%
13 | CN(C)CCn1c2c(c(SCC(=O)Nc3ccccc3C(F)(F)F)nc1=O)CCCC2 | -6.06% (inactive) | -5.4%
14 | O=C(NCCc1ccccc1)C1CCC(Cn2c(=O)c3ccccc3n(Cc3cccnc3)c2=O)CC1 (configuration not stated) | 19.4% (inactive) | 2.41%
15 | O=S(=O)(NCC1CC1)c1ccc(F)c(Cl)c1 | -3.45% (inactive) | 1.07%
16 | O=C(Nc1ccccc1Cl)/C(Cl)=C(\Cl)S(=O)c1ccccc1 (configuration not stated) | 100% (inactive) | 100%
17 | O=C(Oc1c(-c2ccco2)oc2ccccc2c1=O)c1cccnc1 | 92.5% (inactive) | 91.2%
18 | Cc1ccc(OCC(=O)Oc2ccccc2[N+](=O)[O-])cc1 | -3.48% (inactive) | -11.4%
19 | O=C1NC2(CCCCC2)N=C1c1ccccc1 | -10.1% (inactive) | -2.99%
20 | Cc1cc(NC(=O)c2ccccc2C)no1 | -1.93% (inactive) | 3.81%
21 | Cc1n[nH]c(=O)c2c(NC(=O)CSc3cc(Cl)ccc3Cl)oc(C)c12 | -5.41% (inactive) | -1.99%

Row | SMILES | inhibition (stronger effect = higher value) | inhibition [1]
22 | CC(C)C(=O)Nc1nnc(SCC(=O)N2C(C)CCCC2C)s1 (configuration not stated) | 0.21% (inactive) | 10.7%
23 | Cc1ccc2c(c1)-c1c(ssc1=S)C(C)(C)N2C(=O)CN1C(=O)c2ccccc2C1=O | -4.41% (inactive) | -1.91%
24 | CC1Sc2ccc(C(=O)NCc3ccccc3Cl)cc2NC1=O (configuration not stated) | 6.05% (inactive) | 2.96%
25 | COc1cc(C2C(C(=O)OCCC#N)=C(C)NC3=C2S(=O)(=O)c2ccccc23)cc(OC)c1OC (configuration not stated) | 4.16% (inactive) | 1.07%
26 | COc1ccc(-c2cc(=O)oc3cc(OC(C)C(=O)Nc4ccc(CN5CCOCC5)cc4)ccc23)cc1 (configuration not stated) | 98.4% (inactive) | 96.8%
27 | CC(Sc1nnc2c(n1)C1CCC2(C)C1(C)C)C(=O)Nc1ccccc1 (configuration not stated) | -4.99% (inactive) | -6.12%
28 | Nn1c(SCC(=O)Nc2ccc3c(c2)CCC3)nnc1C1CC1 | -4.28% (inactive) | -7.87%
29 | C/C=C(\C)C(=O)NCCN1C2=NC[C@H](Cc3ccc(O)cc3)N2C[C@@H]1Cc1ccc(OC)cc1 | -14.9% (inactive) | -6%
30 | CSCCC(Nc1ccc(S(=O)(=O)N2CCOCC2)cc1[N+](=O)[O-])C(=O)OCC(=O)N(C(C)C)C(C)C (configuration not stated) | 3.64% (inactive) | 2.01%
31 | CCCCC(C(=O)NC(C)(C)C)N(Cc1ccccc1)C(=O)c1snc(C(N)=O)c1N (configuration not stated) | -2.34% (inactive) | 4.81%
32 | Fc1ccc2c(c1)C(c1cccnc1)=NNC(c1cccs1)=N2 | 31% (inactive) | 4.96%
33 | Cc1ccc(-c2csc(NC(=O)C3=COCCO3)n2)cc1C | 92.7% (inactive) | 99.3%
34 | CN(CC(=O)Nc1ccc(S(=O)(=O)N2CCCC2)cc1)Cc1ccc(Cl)c(Cl)c1 | 1.99% (inactive) | 0.57%
35 | C=C(C)c1cccc(C(C)(C)NC(=O)N2CCN(c3ncccn3)CC2)c1 | -9.15% (inactive) | -8.65%
36 | O=C1C=C(c2ccnc3cc(Cl)ccc23)C[C@@H](c2ccc3c(c2)OCO3)C1 | 52.4% (inactive) | 50.9%
37 | CCc1ccc(/C=N/NC(=O)c2ccc(OC3CCCC3)cc2)s1 | 2.88% (inactive) | 3.87%
38 | Cc1ccc(-n2cc(CN(C)Cc3nccn3C)c(-c3cccc(C)c3)n2)cc1 | 98.9% (inactive) | 99.4%
39 | O=C(NC(=S)N1CCN(Cc2ccccc2)CC1)c1ccccc1 | 36.8% (inactive) | -3.71%
40 | CC(OC(=O)CN1C(=O)C2CCCCC2C1=O)C(=O)Nc1ncc(Cl)cc1Cl (configuration not stated) | -4.66% (inactive) | 4.44%
41 | C/C(Cc1ccccc1)=N\NC(=O)CNC(=O)c1ccccc1Cl | -6.3% (inactive) | 2.92%
42 | CCc1cccc(C)c1NC(=O)COC(=O)Cc1ccsc1 | -1.39% (inactive) | 2.58%

Row | SMILES | inhibition (stronger effect = higher value) | inhibition [1]
43 | O=S(=O)(c1ccc(F)cc1)N1CCN=C1SCc1cccc(F)c1 | 9.8% (inactive) | 11.2%
44 | NC(=O)C1CCN(C(=O)/C(=C/c2ccco2)NC(=O)c2ccccc2)CC1 | -2.14% (inactive) | -8.97%
45 | CCCCNCc1ccc(SC)cc1 | -3.24% (inactive) | -0.62%
46 | O=C1CC(=O)Nc2cc(S(=O)(=O)N3CCN(c4cccc(C(F)(F)F)c4)CC3)ccc2N1 | -1.42% (inactive) | 4.41%
47 | Cc1ccc(N2C(=O)CC(NCc3ccc4c(c3)OCO4)C2=O)cc1Cl (configuration not stated) | -7.15% (inactive) | 0.64%
48 | COc1cc(NC(=S)N2CCCC(C)C2)cc(OC)c1OC (configuration not stated) | 0.37% (inactive) | 3.47%
49 | CCOc1ccc(NC(=O)C(C)N2C(=O)c3ccccc3C2=O)cc1 (configuration not stated) | -0.05% (inactive) | 0.73%
50 | CC(C)NS(=O)(=O)c1ccc(CCC(=O)N2CCOCC2)cc1 | -4.86% (inactive) | -6.67%
51 | CC(=O)OCCC(C)C | -5.13% (inactive) | -1%
52 | CCOC(=O)c1cn[nH]c1NC(=S)Nc1ccccc1 | -8.22% (inactive) | -3.62%
53 | CCCCNC(=O)Cn1nc(C)c(S(=O)(=O)N2CCOCC2)c1C | -4.34% (inactive) | -4.6%
54 | Fc1ccc(N2N=C(c3cccs3)CC2c2ccco2)c(F)c1 (configuration not stated) | 35.4% (inactive) | 9.4%
55 | Cc1ccc(N(CC(=O)NC2CCCCC2)C(=O)CCCC(=O)Nc2ccccn2)c(C)c1 | -1.33% (inactive) | -1.01%
56 | CCSC1=NCCN1C(=O)c1ccc(S(=O)(=O)N(CC)CC)cc1 | 6.44% (inactive) | 0.45%
57 | COc1ccccc1-c1oc2ccccc2c1C#CCCCCO | 10.7% (inactive) | 7.25%
58 | CC(C)OC(=O)CN1CCN(c2ccc(Cl)cc2)CC1 | -3.97% (inactive) | -7.14%
59 | O=C(Nc1cccnc1)c1noc2c1CCCCC2 | 2.93% (inactive) | -8.89%
60 | COc1ccc(S(=O)(=O)N2CCCCC2)cc1NC(=O)c1cc([N+](=O)[O-])ccc1N1CCOCC1 | -11.2% (inactive) | -3.23%
61 | COC(=O)CC(=O)N1CCN(c2ccc(Cl)c(Cl)c2)CC1 | -8.83% (inactive) | 97.6%
62 | Cc1cccc(NC(=O)C(C)N2C(=O)C3C4CC(C(Br)C4Br)C3C2=O)c1 (configuration not stated) | -22.1% (inactive) | -16.2%
63 | CC(C)c1ccc(NC(=O)CCN2C(=O)c3ccc([N+](=O)[O-])cc3C2=O)cc1 | -2.88% (inactive) | -6.43%

Row | SMILES | inhibition (stronger effect = higher value) | inhibition [1]
64 | Cc1nc(COc2cccc(Cl)c2)sc1C(=O)/C=C/N(C)C | -4.65% (inactive) | -0.85%
65 | C/C(=N/NC(=O)CSc1ccccn1)c1ccc([N+](=O)[O-])cc1 | -3.17% (inactive) | 6.64%
66 | O=C(NC(=O)c1ccccc1)Nc1ccccc1O | 0.65% (inactive) | 3%
67 | O=C1[C@@H]2C(c3cccnc3)=NO[C@@H]2C(=O)N1c1ccc(Cl)cc1Cl | -5.66% (inactive) | 0.68%
68 | C[C@@H]1C[C@@H]2O[C@H]2/C=C\C=C\C(=O)Cc2c(Cl)c(O)cc(O)c2C(=O)O1 | 29.7% (inactive) | 18.4%
69 | CCc1ccc2[nH]c(=O)c(Cc3ccccc3)c(O)c2c1 | -0.83% (inactive) | -2.95%
70 | O=C(C1CCCN1S(=O)(=O)c1ccc(Br)cc1)N1CCOCC1 (configuration not stated) | -1.22% (inactive) | 0.94%
71 | Cc1c(NC(=O)C(C)OC(=O)c2cc3c4ccccc4n(C)c3s2)c(=O)n(-c2ccccc2)n1C (configuration not stated) | 4.17% (inactive) | 3.63%
72 | O=C(CSC1CC(=O)N(CCc2ccccc2)C1=O)Nc1ccc(Cl)cc1 (configuration not stated) | -1.52% (inactive) | -3.81%
73 | CCOc1ccc(C(O)Cn2c(=N)n(CCN3CCCCC3)c3ccccc32)cc1 (configuration not stated) | 8.31% (inactive) | 3.41%
74 | O=S(=O)(Nc1ccc(Cl)cn1)c1cnc(Cl)c(Br)c1 | -1.47% (inactive) | -1.06%
75 | Cc1cc(NC(=O)OC(C)C)ccc1-c1ccc(NC(=O)OC(C)C)cc1C | 0.85% (inactive) | -5.74%
76 | CCNC(=O)CC1C(=O)N(c2ccc(OC)cc2)C(=O)N1CCOC (configuration not stated) | 7.04% (inactive) | -0.36%
77 | COC(=O)Cc1ccc(NC(=S)NCc2ccco2)cc1 | -6.59% (inactive) | 47.6%
78 | Cc1cccc([C@@H]2[C@@H]3C(=O)N(C)C(=O)[C@@H]3[C@@H]3C(=O)Nc4ccccc4C(=O)N23)c1 | -6.47% (inactive) | -0.42%
79 | O=C1c2ccccc2C(=O)N1CCOc1ccc(F)cc1 | -2.05% (inactive) | -1.56%
80 | Cn1cc(CCC(=O)N2CCCC(C(=O)c3ccc(C(C)(C)C)cc3)C2)cn1 (configuration not stated) | 0.49% (inactive) | 4.84%
81 | CCSCc1nc(N)nc(NCCc2ccccc2)n1 | 0.44% (inactive) | 4.31%

Source: PubChem BioAssay AID434955 (Southern Research Specialized Biocontainment Screening …, 2010)
